Measurements reported in PubChem BioAssay AID1159580 (chemical genetic matrix, 2015).
Where “and” joins values, the source holds several entries; their conditions need not be identical. Equal values may be shown once. Hit rate of the full screen: of about 5,500 compounds, about 2,000 (36%) were called active. Roughly 18% stayed inconclusive and do not appear here. No stated cut-off is given here; in the data, active means normalized growth mostly below about 0.91 (no sharp cut-off); inconclusive means no clear call, values can overlap the other calls; inactive means mostly above about 0.92. The list shows a part of the results.

Assay: chemical genetic growth profiling, strain panel (AID 1159580);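 further: tested at 20 µM; growth read once vehicle control cultures reached saturation at 30 °C; 1 = growth at the plate median or of vehicle wells; lower values mean less growth of the strain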
Conditions: S. cerevisiae deletion strains, growth OD

Measured: normalized growth

Cn1c(=O)[nH]c(=O)c2[nH]cnc21
inactive: locus YAL013W, strain DEP1, active compounds read low 0.993 | locus YAL021C, strain ccr4, active compounds read low 0.997 | locus YAL026C, strain drs2, active compounds read low 0.989 | locus YAL030W, strain snc1, active compounds read low 0.995 | locus YBL061C, strain skt5, active compounds read low 1.01 | locus YBR009C, strain hhf1, active compounds read low 0.999 | locus YBR021W, strain FUR4, active compounds read low 0.991 | locus YBR023C, strain chs3, active compounds read low 0.985 | locus YBR171W, strain sec66, active compounds read low 0.982 | locus YBR229C, strain ROT2, active compounds read low 0.987 | locus YBR231C, strain swc5, active compounds read low 0.993 | locus YBR279W, strain paf1, active compounds read low 0.988 | locus YCL011C, strain gbp2, active compounds read low 1 | locus YCL016C, strain dcc1, active compounds read low 0.987 | locus YCL029C, strain bik1, active compounds read low 0.971 | locus YCL061C, strain MRC1, active compounds read low 0.981 | locus YCL069W, strain vba3, active compounds read low 0.999 | locus YCR088W, strain abp1, active compounds read low 0.988 | locus YDL005C, strain med2, active compounds read low 0.966 | locus YDL035C, strain GPR1, active compounds read low 1 | locus YDL040C, strain nat1, active compounds read low 0.99 | locus YDL074C, strain BRE1, active compounds read low 1.01 | locus YDL101C, strain DUN1, active compounds read low 0.984 | locus YDL134C, strain PPH21, active compounds read low 0.999 | locus YDL185W, strain tfp1, active compounds read low 0.955 | locus YDL192W, strain arf1, active compounds read low 0.981 | locus YDR001C, strain nth1, active compounds read low 0.996 | locus YDR069C, strain doa4, active compounds read low 0.971 | locus YDR101C, strain arx1, active compounds read low 0.981 | locus YDR137W, strain rgp1, active compounds read low 0.979 | locus YDR150W, strain NUM1, active compounds read low 0.994 | locus YDR159W, strain sac3, active compounds read low 0.956 | locus YDR162C, strain NBP2, active compounds read low 0.988 | locus YDR195W, strain ref2 1 | locus YDR297W, strain sur2, active compounds read low 1 | locus YDR318W, strain mcm21, active compounds read low 0.98 | locus YDR334W, strain swr1, active compounds read low 1.01 | locus YDR335W, strain msn5, active compounds read low 0.997 | locus YDR388W, active compounds read low 0.966 | locus YDR392W, strain spt3, active compounds read low 0.941 | locus YDR502C, strain sam2, active compounds read low 0.982 | locus YEL003W, strain gim4, active compounds read low 1 | locus YEL037C, strain rad23, active compounds read low 1 | locus YEL061C, strain CIN8 (second series), active compounds read low 0.999 | locus YEL061C, strain CIN8, active compounds read low 0.994 | locus YER015W, strain faa2, active compounds read low 0.996 | locus YER016W, strain bim1, active compounds read low 1.01 | locus YER110C, active compounds read low 0.969 | locus YER111C, strain swi4, active compounds read low 1 | locus YER155C, strain BEM2 (second series), active compounds read low 0.981 | locus YER155C, strain BEM2, active compounds read low 0.989 | locus YER167W, strain BCK2, active compounds read low 0.975 | locus YFR010W, strain ubp6, active compounds read low 1 | locus YGL078C, strain dbp3, active compounds read low 0.969 | locus YGL086W, strain mad1, active compounds read low 0.977 | locus YGL167C, strain pmr1, active compounds read low 1 | locus YGL173C, strain kem1, active compounds read low 0.991 | locus YGL227W, strain vid30, active compounds read low 0.999 | locus YGL240W, strain doc1, active compounds read low 0.969 | locus YGL248W, strain PDE1, active compounds read low 0.983 | locus YGL253W, strain hxk2, active compounds read low 0.975 | locus YGR078C, strain PAC10, active compounds read low 0.996 | locus YGR135W, strain pre9, active compounds read low 0.977 | locus YGR229C, strain SMI1, active compounds read low 0.993 | locus YGR252W, strain gcn5, active compounds read low 1.06 | locus YHR013C, strain ard1, active compounds read low 0.975 | locus YHR027C, strain rpn1, active compounds read low 0.983 | locus YHR030C, strain SLT2, active compounds read low 0.981 and 0.987 | locus YHR079C, strain IRE1 (second series), active compounds read low 0.97 | locus YHR079C, strain IRE1, active compounds read low 0.984 | locus YHR094C, strain hxt1, active compounds read low 0.977 | locus YHR129C, strain ARP1, active compounds read low 0.994 | locus YHR142W, strain chs7, active compounds read low 1 | locus YHR200W, strain rpn10, active compounds read low 0.968 | locus YIL066C, strain RNR3, active compounds read low 0.988 | locus YIL073C, strain SPO22, active compounds read low 0.935 | locus YIL125W, strain kgd1, active compounds read low 0.971 | locus YIR030C, strain dcg1, active compounds read low 0.967 | locus YJL092W, strain hpr5, active compounds read low 0.996 | locus YJL095W, strain BCK1 (second series), active compounds read low 0.999 | locus YJL095W, strain BCK1, active compounds read low 0.977 and 0.976 | locus YJL115W, strain asf1, active compounds read low 0.973 | locus YJL129C, strain trk1, active compounds read low 0.968 | locus YJL134W, strain LCB3, active compounds read low 0.987 | locus YJL154C, strain vps35, active compounds read low 0.998 | locus YJL164C, strain tpk1, active compounds read low 1.01 | locus YJL166W, strain qcr8, active compounds read low 1 | locus YJL168C, strain set2, active compounds read low 0.973 | locus YJL187C, strain SWE1 (second series), active compounds read low 0.987 | locus YJR043C, strain POL32, active compounds read low 1 | locus YJR066W, strain TOR1, active compounds read low 0.911
